These results are taken from PubChem BioAssay (NCATS).

The structures appear in SMILES notation. A number with no mark means an inactive call. Results filed as inconclusive are left out. Activity calls are given as the source filed them. Unless noted, calls come from the whole dose curve; as a rule, active = well fitted curve in either direction with a large enough effect (not every such curve was filed as active); inconclusive = small, poorly fitted or top-dose-only effect, or another doubt; inactive = flat fitted curve, though single readings scatter.

Test [1] in a line: AP1 Signaling Pathway (AID 357).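 Note: ME-180 reporter cells stimulated with EGF at its EC50 level; % is set by controls: 0 for no effect and ±100 for the full control effect.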 Conditions: ME-180 AP-1-bla reporter, EGF-induced, beta-lactamase ratio, 5 h; at 17.2 µM (top of the series) unless noted. In short, it runs like this:
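Titration-series screen for positive or negative modulators of EC50 EGF-induced signaling in ME-180 cells carrying an AP-1-driven beta-lactamase reporter. After 5 hours at 37 degrees Celsius, CCF4 460nm/530nm emission ratio gave %Activity; AC50 values derived.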

A short description of test [2]: NFAT Signaling Pathway (AID 444).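 Note: carbachol stimulus at about its EC50 of 1 µM final; % is set by controls: 0 for no effect and ±100 for the full control effect.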 To be noted: Jurkat NFAT-bla M1, carbachol, beta-lactamase ratio, 5 h; at 17.2 µM (top of the series) unless noted. The procedure, abridged:
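Jurkat cells with NFAT-driven β-lactamase reporter and co-expressed M1 receptor, stimulated with carbachol (final 1 uM, ~EC50), compound titration, 5 h at 37 °C. CCF4 loaded 1 h at RT; 460/530 nm ratio gave %activity and AC50.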

Test [3] in a line: Stat Signaling Pathway (AID 446).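 Note: ME-180 cervical cancer cells given 40 pM IL-6 alongside compound; SIE-controlled beta-lactamase reporter measured as 460/530 nm FRET emission ratio; % is set by controls: 0 for no effect and ±100 for the full control effect.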 Conditions: ME-180 (cervical carcinoma) SIE beta-lactamase reporter, IL-6 stimulated, 5 h; at 17.2 µM (top of the series) unless noted. The procedure, abridged:
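FRET read-out (405 nm excitation, 460/530 nm emission) of a beta-lactamase reporter under a STAT-inducible element in ME-180 cervical carcinoma cells. Cells with compound receive 40 pM IL-6 for 5 h. Values are normalised to AC90 stimulation and AC90 JAK-inhibitor controls.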

The target in test [4] is Glucocorticoid receptor (Homo sapiens) (UniProt P04150). Description: GR-GFP Redistribution (AID 450;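 active = compounds whose dose series gives a full or clear partial fitted curve of increased nuclear translocation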; note: potency is the fitted concentration of half-maximal effect).
Sequence of Glucocorticoid receptor (Homo sapiens) (P04150 whole entry, looked up): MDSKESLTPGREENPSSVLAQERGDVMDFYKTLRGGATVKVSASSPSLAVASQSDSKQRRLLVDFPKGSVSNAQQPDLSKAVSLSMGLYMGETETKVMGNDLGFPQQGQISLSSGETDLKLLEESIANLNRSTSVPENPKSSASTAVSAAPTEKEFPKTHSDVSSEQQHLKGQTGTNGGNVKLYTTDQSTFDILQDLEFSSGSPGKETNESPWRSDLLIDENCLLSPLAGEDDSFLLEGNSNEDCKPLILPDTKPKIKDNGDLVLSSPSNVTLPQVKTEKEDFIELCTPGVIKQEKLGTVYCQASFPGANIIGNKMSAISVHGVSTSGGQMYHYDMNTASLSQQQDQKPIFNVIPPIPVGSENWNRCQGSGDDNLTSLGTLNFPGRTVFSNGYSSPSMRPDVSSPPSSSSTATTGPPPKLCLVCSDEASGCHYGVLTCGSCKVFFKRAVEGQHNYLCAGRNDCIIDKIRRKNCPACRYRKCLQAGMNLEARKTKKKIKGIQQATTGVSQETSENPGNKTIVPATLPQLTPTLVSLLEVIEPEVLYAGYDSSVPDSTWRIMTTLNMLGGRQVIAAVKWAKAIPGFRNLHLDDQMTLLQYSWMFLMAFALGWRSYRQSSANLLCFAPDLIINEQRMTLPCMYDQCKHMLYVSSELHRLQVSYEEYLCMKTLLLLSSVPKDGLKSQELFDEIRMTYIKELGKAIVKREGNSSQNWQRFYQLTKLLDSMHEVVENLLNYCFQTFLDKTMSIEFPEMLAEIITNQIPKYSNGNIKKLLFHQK

As for `COc1ccc(/C(O)=C2/C(=O)C(=O)N(c3ncccn3)C2c2ccc(OC)c(OC)c2)cc1` (configuration not stated), the activity change, negative = inhibition is 10.2% in test [1] and -0.912% in test [2]. The activity, negative = inhibition in test [3] was -6.81%. For the same molecule, in test [4], the Potency is greater than 20.6 µM.
In the same order, the values of `CC(C)CN1C(=O)c2ccc(C(=O)Nc3ccccn3)cc2C1=O` are -5.2%, 27.9%, 4.97% and greater than 20.6 µM.
With `COCCOCCOCCC(=O)NC1CC2CCC1(C)C2(C)C` (configuration not stated), the activity change, negative = inhibition in test [1] was 13.7%; in test [2], 0.73%. The activity, negative = inhibition in test [3] is -0.452%. In test [4], the Potency is greater than 20.6 µM.
`CCN(CC)CCN1C(=O)C(=O)/C(=C(/O)c2ccc(Cl)cc2)C1c1ccncc1` (configuration not stated): the activity change, negative = inhibition in test [1] is -3.59%; in test [2], 22.9%. Besides, in test [3], the activity, negative = inhibition was 7.2%. Moreover, in test [4], the Potency is greater than 20.6 µM.
In the same order, the values of `Cc1nc(NCCO)c(C#N)c2c1COC(C)(C)C2` are -5.08%, 2.21%, 4.18% and greater than 20.6 µM.
In the same order, the values of `Oc1ccc2ccccc2c1/C=N/n1cnnc1` are -5.14%, 6.11%, -0.766% and greater than 20.6 µM.
Take `CCCCOc1ccc(C(=O)N2CCCC2C(=O)O)cc1` (configuration not stated): the activity change, negative = inhibition is -0.0169% in test [1] and -4.49% in test [2]. Besides, the activity, negative = inhibition in test [3] was 9.6%. In test [4], the Potency was greater than 20.6 µM.
For `COc1cc(/C=N/n2nnnc2N)ccc1O` the same measures were -2.54%, -23.8%, -1.69% and greater than 20.6 µM.
In the same order, the values of `CN=c1sc2ccccc2n1CC(O)COCc1ccco1` (configuration not stated) are -8.62%, 1.06%, -2.56% and greater than 20.6 µM.
For `CCN(CC)c1nc(C)c2c(c1C#N)CC(C)(C)OC2` the same measures were -7.83%, -24.4%, 7.18% and greater than 20.6 µM.
`O=C1C2CC=C(Cl)CC2C(=O)N1CNc1ccccn1` (configuration not stated): the activity change, negative = inhibition in test [1] was -0.589%; in test [2], -12.9%. Besides, in test [3], the activity, negative = inhibition was 7.34%. For the same molecule, the Potency in test [4] is greater than 20.6 µM.
In the same order, the values of `Cn1c(=O)c2c(nc(N3CCN(Cc4ccccc4)CC3)n2CC(=O)c2ccccc2)n(C)c1=O` are -9.66%, -8.82%, 0.621% and greater than 20.6 µM.
In the same order, the values of `COCC(C)Nc1ncnc2c1cnn2-c1ccc(Cl)cc1` (configuration not stated) are -23.7%, -6.38%, -3.72% and greater than 20.6 µM.
In the same order, the values of `COc1ccc(/C(O)=C2/C(=O)C(=O)N(CCN3CCOCC3)C2c2ccccn2)cc1OC` (configuration not stated) are 3.25%, -11%, -5.39% and greater than 20.6 µM.
For the molecule `CCCCCCCC(=O)OCC(=O)[C@@]1(O)CC[C@H]2[C@@H]3CCC4=CC(=O)CC[C@]4(C)[C@H]3[C@@H](O)C[C@@]21C`, the values for the activity change, negative = inhibition in test [1] and in test [2] were -9.61% and -28.6%, respectively. Also, in test [3], the activity, negative = inhibition was 7.91%. Besides, the Potency in test [4] was 0.00571 µM (active).
In the same order, the values of `Cc1cc(=O)oc(C)c1C(=O)NCCNC(=O)c1c(C)cc(=O)oc1C` are 7.25%, 6.33%, 6.54% and greater than 20.6 µM.
In the same order, the values of `COc1ccc(-c2cc3nc4n(c(=O)c3s2)CCOC4)cc1` are 18.4%, -10.1%, 0.631% and greater than 20.6 µM.
For `C=CCN=C(NC#N)SCCc1ccccc1` the same measures were -4.76%, 7.9%, 5.61% and greater than 20.6 µM.
